# Reference: paper PMC7862700, “An all-to-all approach to the identification of sequence-specific readers for epigenetic DNA modifications on cytosine”
# Tests used:
# Experiment in all cases: DAPPL (digital affinity profiling via proximity ligation, sequencing); 10 mM Tris-HCl pH 7.5, 50 mM NaCl, 1 mM DTT, 4% glycerol, room temperature, 30 min; GST-TFs on glutathione beads, 16-mer random dsDNA library, 0.1% formaldehyde crosslink after washing; high values mean tight binding
# [1] = target: T1, FEV (Homo sapiens, UniProt Q99581 1-238); details: protein: recombinant; tags: N-terminal GST; dsDNA, one strand shown
# T1 sequence: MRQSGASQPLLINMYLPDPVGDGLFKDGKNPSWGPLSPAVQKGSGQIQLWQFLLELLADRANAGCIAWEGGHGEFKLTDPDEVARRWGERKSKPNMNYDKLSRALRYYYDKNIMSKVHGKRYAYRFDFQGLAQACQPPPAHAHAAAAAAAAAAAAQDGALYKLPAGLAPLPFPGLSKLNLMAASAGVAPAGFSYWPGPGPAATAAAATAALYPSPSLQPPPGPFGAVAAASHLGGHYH
# Method in brief: (§1)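 Sequencing on an Illumina NextSeq500 followed washing, crosslinking with 0.1% formaldehyde, proximity ligation (BsaI/T4 ligase, 1 h, 37 °C) and PCR amplification of pools that had been incubated for 30 min at room temperature with 200 nmole of a random double-stranded 16-mer DNA library in Tris/NaCl/DTT/glycerol buffer. Each pool held DNA-barcoded human transcription factors, expressed in yeast as GST fusions and captured on glutathione beads, plus a tag-only sample. Binding signal is a hexamer's read frequency for a factor divided by its frequency in the tag-only sample.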
# [2] = target: ETV5 (Homo sapiens, UniProt P41161 1-510); details: protein: recombinant; tags: N-terminal GST; dsDNA, one strand shown
# Method in brief: as §1
# [3] = target: HSF1 (Homo sapiens, UniProt Q00613 1-529); details: protein: recombinant; tags: N-terminal GST; chain copies: 3; dsDNA, one strand shown
# Method in brief: as §1
# [4] = target: T2, SPIC (Homo sapiens, UniProt Q8N5J4 1-248); details: protein: recombinant; tags: N-terminal GST; dsDNA, one strand shown
# T2 sequence: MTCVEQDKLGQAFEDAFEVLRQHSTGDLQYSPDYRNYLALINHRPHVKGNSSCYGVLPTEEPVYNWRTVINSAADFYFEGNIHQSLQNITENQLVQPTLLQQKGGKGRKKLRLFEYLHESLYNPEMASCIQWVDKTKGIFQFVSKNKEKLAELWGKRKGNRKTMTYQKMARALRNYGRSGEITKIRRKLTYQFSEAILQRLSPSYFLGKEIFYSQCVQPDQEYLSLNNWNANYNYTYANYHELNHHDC
# Method in brief: as §1
# [5] = target: ELF4 (Homo sapiens, UniProt Q99607 1-663); details: protein: recombinant; tags: N-terminal GST; dsDNA, one strand shown
# Method in brief: as §1
# [6] = target: T3, ELK4 (Homo sapiens, UniProt P28324-2 1-405); details: protein: recombinant; tags: N-terminal GST; dsDNA, one strand shown
# T3 sequence: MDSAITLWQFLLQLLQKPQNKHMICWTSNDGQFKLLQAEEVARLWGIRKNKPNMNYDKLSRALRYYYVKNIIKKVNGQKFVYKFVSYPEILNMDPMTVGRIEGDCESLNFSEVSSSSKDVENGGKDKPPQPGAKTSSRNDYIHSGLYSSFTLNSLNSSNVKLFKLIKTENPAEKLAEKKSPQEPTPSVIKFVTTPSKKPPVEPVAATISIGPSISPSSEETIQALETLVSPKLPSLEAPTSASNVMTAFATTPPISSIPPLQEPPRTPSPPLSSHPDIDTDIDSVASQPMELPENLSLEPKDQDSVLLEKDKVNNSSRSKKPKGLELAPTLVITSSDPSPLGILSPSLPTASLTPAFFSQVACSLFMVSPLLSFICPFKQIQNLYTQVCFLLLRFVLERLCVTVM
# Method in brief: as §1
# [7] = target: T4, ETV2 (Homo sapiens, UniProt O00321 1-342); details: protein: recombinant; tags: N-terminal GST; dsDNA, one strand shown
# T4 sequence: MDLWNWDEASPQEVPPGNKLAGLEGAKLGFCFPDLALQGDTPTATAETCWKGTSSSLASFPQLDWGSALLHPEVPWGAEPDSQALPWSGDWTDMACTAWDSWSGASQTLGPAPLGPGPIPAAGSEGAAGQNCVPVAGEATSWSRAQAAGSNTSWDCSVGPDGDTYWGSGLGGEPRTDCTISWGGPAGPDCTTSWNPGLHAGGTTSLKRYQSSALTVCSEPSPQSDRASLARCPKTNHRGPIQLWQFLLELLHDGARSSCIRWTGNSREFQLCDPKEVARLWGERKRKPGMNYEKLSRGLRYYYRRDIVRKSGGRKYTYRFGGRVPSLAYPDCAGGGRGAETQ
# Method in brief: as §1
# [8] = target: T5, ELF3 (Homo sapiens, UniProt P78545 1-371); details: protein: recombinant; tags: N-terminal GST; dsDNA, one strand shown
# T5 sequence: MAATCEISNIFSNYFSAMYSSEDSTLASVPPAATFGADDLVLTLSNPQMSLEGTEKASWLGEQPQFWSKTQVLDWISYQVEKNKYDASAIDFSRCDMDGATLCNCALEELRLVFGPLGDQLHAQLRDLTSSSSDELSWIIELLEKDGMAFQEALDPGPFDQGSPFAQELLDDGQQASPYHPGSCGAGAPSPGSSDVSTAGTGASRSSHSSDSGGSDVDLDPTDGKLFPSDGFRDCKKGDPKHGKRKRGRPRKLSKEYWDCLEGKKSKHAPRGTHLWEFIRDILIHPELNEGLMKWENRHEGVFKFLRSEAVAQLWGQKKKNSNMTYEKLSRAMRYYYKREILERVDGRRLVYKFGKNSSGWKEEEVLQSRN
# Method in brief: as §1
# [9] = target: CRX (Homo sapiens, UniProt O43186 1-299); details: protein: recombinant; tags: N-terminal GST; dsDNA, one strand shown
# Method in brief: as §1
# [10] = target: ETV1 (Homo sapiens, UniProt P50549 1-477); details: protein: recombinant; tags: N-terminal GST; dsDNA, one strand shown
# Method in brief: as §1
# [11] = target: T6, ERF (Homo sapiens, UniProt P50548 1-548); details: protein: recombinant; tags: N-terminal GST; dsDNA, one strand shown
# T6 sequence: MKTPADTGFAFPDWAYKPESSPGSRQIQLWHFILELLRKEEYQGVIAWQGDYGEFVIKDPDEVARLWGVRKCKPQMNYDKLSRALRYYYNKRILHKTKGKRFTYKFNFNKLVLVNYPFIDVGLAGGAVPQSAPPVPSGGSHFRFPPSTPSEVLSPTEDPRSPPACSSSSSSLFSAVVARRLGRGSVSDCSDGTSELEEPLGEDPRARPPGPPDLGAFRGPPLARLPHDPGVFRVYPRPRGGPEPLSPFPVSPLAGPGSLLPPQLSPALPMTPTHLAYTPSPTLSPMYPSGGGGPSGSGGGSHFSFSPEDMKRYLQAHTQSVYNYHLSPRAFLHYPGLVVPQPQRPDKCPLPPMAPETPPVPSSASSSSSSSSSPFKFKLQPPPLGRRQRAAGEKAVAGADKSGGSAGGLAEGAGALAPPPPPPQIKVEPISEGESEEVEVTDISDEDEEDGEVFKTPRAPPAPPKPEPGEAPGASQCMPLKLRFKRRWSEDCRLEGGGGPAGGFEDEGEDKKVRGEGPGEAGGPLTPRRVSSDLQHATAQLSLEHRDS
# Method in brief: as §1
# [12] = target: T7, ETS2 (Homo sapiens, UniProt P15036 1-469); details: protein: recombinant; tags: N-terminal GST; dsDNA, one strand shown
# T7 sequence: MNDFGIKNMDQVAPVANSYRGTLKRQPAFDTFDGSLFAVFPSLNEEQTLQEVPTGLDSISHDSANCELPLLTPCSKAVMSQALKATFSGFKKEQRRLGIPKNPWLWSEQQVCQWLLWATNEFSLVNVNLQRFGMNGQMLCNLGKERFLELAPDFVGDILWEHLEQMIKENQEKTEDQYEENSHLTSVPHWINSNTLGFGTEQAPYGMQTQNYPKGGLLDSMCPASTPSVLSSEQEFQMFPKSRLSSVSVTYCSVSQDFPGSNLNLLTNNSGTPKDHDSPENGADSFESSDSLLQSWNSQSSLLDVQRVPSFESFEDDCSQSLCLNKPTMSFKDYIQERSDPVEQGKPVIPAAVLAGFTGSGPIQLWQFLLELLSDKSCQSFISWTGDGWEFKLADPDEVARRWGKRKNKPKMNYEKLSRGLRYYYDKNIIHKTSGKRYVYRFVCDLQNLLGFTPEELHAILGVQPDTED
# Method in brief: as §1
# [13] = target: T8, SPDEF (Homo sapiens, UniProt O95238 1-335); details: protein: recombinant; tags: N-terminal GST; dsDNA, one strand shown
# T8 sequence: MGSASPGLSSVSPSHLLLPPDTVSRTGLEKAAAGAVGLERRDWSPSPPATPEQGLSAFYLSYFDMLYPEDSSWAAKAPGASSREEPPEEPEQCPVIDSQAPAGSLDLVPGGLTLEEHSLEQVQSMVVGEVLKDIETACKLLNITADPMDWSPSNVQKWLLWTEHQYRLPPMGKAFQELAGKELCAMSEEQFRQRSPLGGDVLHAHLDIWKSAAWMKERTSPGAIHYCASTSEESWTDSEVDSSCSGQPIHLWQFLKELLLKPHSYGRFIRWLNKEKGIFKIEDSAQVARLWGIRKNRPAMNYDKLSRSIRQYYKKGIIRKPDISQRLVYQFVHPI
# Method in brief: as §1
# [14] = target: T9, ETV7 (Homo sapiens, UniProt Q9Y603 1-341); details: protein: recombinant; tags: N-terminal GST; dsDNA, one strand shown
# T9 sequence: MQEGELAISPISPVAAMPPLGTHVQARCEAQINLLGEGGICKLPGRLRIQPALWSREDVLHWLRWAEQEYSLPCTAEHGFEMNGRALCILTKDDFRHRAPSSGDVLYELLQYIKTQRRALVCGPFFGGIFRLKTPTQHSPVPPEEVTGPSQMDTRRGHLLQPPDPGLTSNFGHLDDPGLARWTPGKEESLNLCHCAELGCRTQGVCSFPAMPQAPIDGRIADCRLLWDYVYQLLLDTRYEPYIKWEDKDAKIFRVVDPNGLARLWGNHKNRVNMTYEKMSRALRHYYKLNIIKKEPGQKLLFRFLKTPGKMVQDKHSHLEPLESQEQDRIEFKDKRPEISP
# Method in brief: as §1
# [15] = target: T10, ETV3 (Homo sapiens, UniProt P41162-2 1-143); details: protein: recombinant; tags: N-terminal GST; dsDNA, one strand shown
# T10 sequence: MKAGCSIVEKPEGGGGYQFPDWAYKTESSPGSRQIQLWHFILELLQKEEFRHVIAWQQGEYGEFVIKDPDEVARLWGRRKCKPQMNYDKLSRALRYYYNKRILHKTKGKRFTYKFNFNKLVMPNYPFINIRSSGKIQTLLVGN
# Method in brief: as §1
# [16] = target: ETV6 (Homo sapiens, UniProt P41212 1-452); details: protein: recombinant; tags: N-terminal GST; dsDNA, one strand shown
# Method in brief: as §1
# Chain of CRX (O43186 whole entry): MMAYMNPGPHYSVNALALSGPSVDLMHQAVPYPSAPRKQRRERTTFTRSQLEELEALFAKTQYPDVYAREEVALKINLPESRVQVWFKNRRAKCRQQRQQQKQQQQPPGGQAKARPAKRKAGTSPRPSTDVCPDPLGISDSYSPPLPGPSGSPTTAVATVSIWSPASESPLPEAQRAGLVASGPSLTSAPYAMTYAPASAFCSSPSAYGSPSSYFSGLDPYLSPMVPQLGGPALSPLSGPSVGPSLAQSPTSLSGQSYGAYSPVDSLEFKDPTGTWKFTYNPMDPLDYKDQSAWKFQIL
# Chain of ETV5 (P41161 whole entry): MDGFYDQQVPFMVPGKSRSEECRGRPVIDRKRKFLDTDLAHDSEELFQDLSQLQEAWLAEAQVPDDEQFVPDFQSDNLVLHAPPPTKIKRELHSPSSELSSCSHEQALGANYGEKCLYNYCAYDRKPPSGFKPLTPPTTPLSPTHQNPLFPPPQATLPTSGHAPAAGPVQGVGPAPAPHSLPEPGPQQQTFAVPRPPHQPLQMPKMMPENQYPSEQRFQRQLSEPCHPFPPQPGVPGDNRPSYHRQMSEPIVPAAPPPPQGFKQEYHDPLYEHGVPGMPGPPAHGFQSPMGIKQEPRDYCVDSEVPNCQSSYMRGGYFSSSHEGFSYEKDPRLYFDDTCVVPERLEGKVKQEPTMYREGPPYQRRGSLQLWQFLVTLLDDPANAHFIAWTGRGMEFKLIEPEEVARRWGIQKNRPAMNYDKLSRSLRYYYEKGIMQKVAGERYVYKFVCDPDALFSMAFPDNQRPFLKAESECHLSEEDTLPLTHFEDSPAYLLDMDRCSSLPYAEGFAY
# Chain of ETV1 (P50549 whole entry): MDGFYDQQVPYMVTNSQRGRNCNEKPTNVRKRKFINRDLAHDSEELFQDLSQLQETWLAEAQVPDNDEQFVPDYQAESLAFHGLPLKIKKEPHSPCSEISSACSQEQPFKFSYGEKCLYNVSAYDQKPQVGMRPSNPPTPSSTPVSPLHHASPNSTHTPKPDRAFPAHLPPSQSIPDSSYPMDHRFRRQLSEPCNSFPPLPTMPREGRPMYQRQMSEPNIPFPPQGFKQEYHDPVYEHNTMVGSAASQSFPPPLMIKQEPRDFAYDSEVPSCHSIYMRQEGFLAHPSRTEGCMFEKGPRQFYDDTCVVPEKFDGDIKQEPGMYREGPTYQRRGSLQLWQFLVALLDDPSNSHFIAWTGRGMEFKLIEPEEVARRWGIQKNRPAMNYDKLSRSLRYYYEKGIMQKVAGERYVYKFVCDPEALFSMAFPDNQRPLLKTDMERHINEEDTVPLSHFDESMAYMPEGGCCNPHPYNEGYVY
# Chain of ETV6 (P41212 whole entry): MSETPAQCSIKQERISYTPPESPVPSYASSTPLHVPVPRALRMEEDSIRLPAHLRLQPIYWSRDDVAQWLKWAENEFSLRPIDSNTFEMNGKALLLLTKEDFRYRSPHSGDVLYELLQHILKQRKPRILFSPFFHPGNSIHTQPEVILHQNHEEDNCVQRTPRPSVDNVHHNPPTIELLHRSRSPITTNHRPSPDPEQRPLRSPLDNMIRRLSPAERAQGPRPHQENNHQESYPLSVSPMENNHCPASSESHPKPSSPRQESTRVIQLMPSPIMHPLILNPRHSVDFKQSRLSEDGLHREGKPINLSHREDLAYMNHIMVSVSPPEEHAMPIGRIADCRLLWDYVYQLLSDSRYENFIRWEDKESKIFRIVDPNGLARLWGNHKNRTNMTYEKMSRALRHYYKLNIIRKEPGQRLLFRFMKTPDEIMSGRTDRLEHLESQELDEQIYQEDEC
# Chain of ELF4 (Q99607 whole entry): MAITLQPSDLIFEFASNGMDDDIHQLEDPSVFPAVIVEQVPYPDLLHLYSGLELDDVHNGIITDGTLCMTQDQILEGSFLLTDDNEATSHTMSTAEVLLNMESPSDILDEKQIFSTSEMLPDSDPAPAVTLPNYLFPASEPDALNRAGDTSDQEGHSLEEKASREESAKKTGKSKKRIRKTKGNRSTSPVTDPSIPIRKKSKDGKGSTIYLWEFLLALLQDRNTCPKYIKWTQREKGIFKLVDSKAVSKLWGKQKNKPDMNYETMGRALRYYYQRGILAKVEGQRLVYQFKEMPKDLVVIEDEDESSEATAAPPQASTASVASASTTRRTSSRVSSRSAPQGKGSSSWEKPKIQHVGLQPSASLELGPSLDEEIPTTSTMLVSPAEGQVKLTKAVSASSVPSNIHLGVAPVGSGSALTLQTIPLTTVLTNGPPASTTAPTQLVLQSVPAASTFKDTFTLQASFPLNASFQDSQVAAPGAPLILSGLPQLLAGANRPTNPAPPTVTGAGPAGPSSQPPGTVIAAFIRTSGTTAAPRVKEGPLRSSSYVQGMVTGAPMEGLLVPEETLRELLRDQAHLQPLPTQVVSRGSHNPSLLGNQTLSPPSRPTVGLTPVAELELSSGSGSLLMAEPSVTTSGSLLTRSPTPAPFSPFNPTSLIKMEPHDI
# Chain of HSF1 (Q00613 whole entry): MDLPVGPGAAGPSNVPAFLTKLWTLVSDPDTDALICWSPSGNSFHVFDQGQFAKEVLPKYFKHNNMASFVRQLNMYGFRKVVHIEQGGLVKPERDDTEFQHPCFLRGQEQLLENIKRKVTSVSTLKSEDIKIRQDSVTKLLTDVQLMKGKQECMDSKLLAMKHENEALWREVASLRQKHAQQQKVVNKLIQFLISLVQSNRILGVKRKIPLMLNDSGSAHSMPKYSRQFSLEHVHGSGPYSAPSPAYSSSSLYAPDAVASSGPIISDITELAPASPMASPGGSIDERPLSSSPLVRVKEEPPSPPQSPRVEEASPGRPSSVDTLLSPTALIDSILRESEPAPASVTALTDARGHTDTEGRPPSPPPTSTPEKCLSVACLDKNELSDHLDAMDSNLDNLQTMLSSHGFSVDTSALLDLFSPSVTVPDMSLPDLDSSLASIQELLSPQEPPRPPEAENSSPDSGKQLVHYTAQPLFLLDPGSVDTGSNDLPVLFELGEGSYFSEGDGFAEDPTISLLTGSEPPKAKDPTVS
sequence,measurement,setting,value
GTTCGA,binding signal,[1],"1.02 fold enrichment (6-mer frequency, TF over GST control)"
same,binding signal,[2],"1.07 fold enrichment (6-mer frequency, TF over GST control)"
same,binding signal,[3],"1.9 fold enrichment (6-mer frequency, TF over GST control)"
same,binding signal,[4],"1.15 fold enrichment (6-mer frequency, TF over GST control)"
same,binding signal,[5],"1.12 fold enrichment (6-mer frequency, TF over GST control)"
same,binding signal,[6],"1.07 fold enrichment (6-mer frequency, TF over GST control)"
same,binding signal,[7],"1 fold enrichment (6-mer frequency, TF over GST control)"
same,binding signal,[8],"1.13 fold enrichment (6-mer frequency, TF over GST control)"
same,binding signal,[9],"1.11 fold enrichment (6-mer frequency, TF over GST control)"
same,binding signal,[10],"1.08 fold enrichment (6-mer frequency, TF over GST control)"
same,binding signal,[11],"1.23 fold enrichment (6-mer frequency, TF over GST control)"
same,binding signal,[12],"1.12 fold enrichment (6-mer frequency, TF over GST control)"
same,binding signal,[13],"1.01 fold enrichment (6-mer frequency, TF over GST control)"
same,binding signal,[14],"1.13 fold enrichment (6-mer frequency, TF over GST control)"
same,binding signal,[15],"1.06 fold enrichment (6-mer frequency, TF over GST control)"
same,binding signal,[16],"1.02 fold enrichment (6-mer frequency, TF over GST control)"
